Screening results as filed in PubChem.
MCF10A rereplic – A quantitative high throughput screen for small molecules that induce DNA re-replication in MCF 10a normal breast cells | AID 624296, 2012 | 2.9% of 350,000 active | Potency, µM (series often up to 46.1 µM), for the others: at the highest dose activity, positive = re-replication, hits mostly activators | MCF 10A DNA re-replication, Hoechst nuclear intensity, 48 h; also: % of control where 0% means no effect; nearly all actives have a fitted effect of over 50% in size
SW480 rereplic – A quantitative high throughput screen for small molecules that induce DNA re-replication in SW480 colon adenocarcinoma cells; 1.8% of 340,000 active; Potency, µM (titrated, usually from 46.1 µM), inactives show top-dose re-replication activation, hits mostly activators; AID 624297, 2012; SW480 DNA re-replication, Hoechst DNA content imaging, 48 h; also: % of control where 0% means no effect; nearly all actives have a fitted effect of over 55% in size
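Per well, 250 cells were exposed to pinned compound for 48 hr. Nuclear DNA was visualised with Hoechst (40 min, 37 C) and total object intensity recorded by fluorescence scanning.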
HT1080 IDH1KD tx – qHTS for induction of synthetic lethality in tumor cells producing 2HG: qHTS for the HT-1080-IDH1KD cell line; HT-1080 IDH1 knockdown viability, ATP luminescence, 48 h; Potency, µM (series often up to 46.1 µM), without a hit: at the top dose activity, negative = toxicity, most hits filed as cytotoxic; 2% of 360,000 active;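 also: 0% = DMSO wells and -100% = cell-free medium wells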
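After a 2 h attachment period, IDH1KD HT-1080 cells took pin-transferred compound for 48 h at 37 °C; ATP-based luminescence after 10 min room-temperature reagent incubation reported viability.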
KB-3-1 tox – qHTS assay for MDR1-selective chemotherapeutics: Primary screen using the parental adenocarcinoma cell KB-3-1; KB-3-1 viability, CellTiter-Glo ATP luminescence, 72 h; Potency, µM (highest dose often 46.1 µM), actives largely listed as cytotoxic; 1.4% of 400,000 active; AID 1347075, 2019; also: % is scaled to controls: 0 for no effect and ±100 for the full control effect; nearly all actives have a fitted effect of over 60% in size
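Cells are dispensed, compounds pinned in, plates held at 37 °C for 72 h, then CellTiter-Glo is added and luminescence read after 10 minutes. Cell line: parental KB-3-1 in phenol-red-free DMEM, 10% FBS.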
KB-V1 cytotox – qHTS assay for MDR1-selective chemotherapeutics: Primary screen using the drug-selected MDR subline cells KB-V1 | 3.4% of 400,000 active | Potency, µM (highest dose often 46.1 µM), actives largely listed as cytotoxic | KB-V1 MDR cells viability, CellTiter-Glo, 72 h; also: % is scaled to controls: 0 for no effect and ±100 for the full control effect; nearly all actives have a fitted effect of over 60% in size
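KB-V1 cells (P-gp-expressing MDR subline of KB-3-1) in phenol-red-free DMEM with 10% FBS were exposed to library compounds over a concentration series for 72 h at 37 degrees C. Viability read by CellTiter-Glo luminescence; concentration-effect curves fitted after normalization.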
HT1080-NT tox – qHTS for induction of synthetic lethality in tumor cells producing 2HG: qHTS for the HT-1080-NT fibrosarcoma cell line; 1.6% of 360,000 active; HT-1080-NT fibrosarcoma viability, CellTiter-Glo ATP luminescence, 48 h; AID 686970, 2013; Potency, µM (titrated, usually from 46.1 µM), inactives show top-dose activity, negative = less viability, most hits filed as cytotoxic;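 also: NT is the 2HG producing partner of a matched IDH1 knockdown line; 0% = DMSO-treated cells and -100% = media-only wells without cells; nearly all actives have a fitted effect of over 55% in size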
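Compounds were tested in concentration-response format on HT-1080-NT cells for 48 hours at 37 degrees C. Cell viability came from CellTiter-Glo luminescence; curves were classified by r2, response magnitude and activity.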
Active calls of the source: *; i = inactive; ? = inconclusive; . = no result shown; [ ] = dose if it differs, or a comment. Compounds with a hit are over-represented: about 8% of the library has one in this group of screens. Calls follow the shape of the dose curve; as a rule, active = well fitted curve in the direction sought with a large enough effect; inconclusive = small, poorly fitted or top-dose-only effect, or another doubt; inactive = no such curve, though single readings can be large; an effect the other way counts as inactive or inconclusive. Potency is read from the fitted curve at half-maximal effect.

SMILES	MCF10A rereplic	SW480 rereplic	HT1080 IDH1KD tx	KB-3-1 tox	KB-V1 cytotox	HT1080-NT tox
COc1cc(C(=O)N/N=C(\Cc2ncc[nH]2)c2ccccc2)cc(OC)c1OC	18.4µM*	?	4.61µM*	?	?	9.2µM*
N#CC1=C(N)NC(SCC(=O)c2ccc(Cl)cc2)=C(C#N)C12CCCC2	4.7%	13.6%	?	i	i	?
Cc1cc(N/N=C/c2ccccc2Cl)nc(NCc2ccccc2)n1	16.4µM*	?	?	?	?	?
C/C(=N\NC(=S)Nc1ccc(F)cc1)C1CC1	3.1%	1.5%	11.2µM*	i	i	8.91µM*
Nc1nc(N)c2cc(CNc3ccc(Cl)c(Cl)c3)ccc2n1	.	.	3.26µM*	?	16.4µM*	1.84µM*
Cc1ccc(-c2cc(C(=O)O)c3sc(N4CCCCC4)nc3n2)cc1	-0.1%	-6.3%	0.1%	i	?	13.0%
CCOc1cccc(CN2CCCC(CCC(=O)NCc3ccccc3F)C2)c1O (stereo not drawn)	-25.3%	16.4µM*	0.5%	i	i	1.7%
CCOc1ccc(Br)cc1S(=O)(=O)Nc1ccc(NC(=O)c2ccccc2C)cc1	-2.9%	0.0%	-3.4%	i	i	-5.3%
Cc1cc(C(F)(F)F)n(-c2nc(C(=O)NN)cs2)n1	10.1%	-11.5%	-15.8%	i	i	-6.6%
CCS(=O)(=O)N1CCc2cc(C(=O)Nc3ccc(OC)cc3OC)ccc21	.	.	.	i	i	.
CCCc1nn2c(=O)cc(COc3ccc(/C=C(\C#N)C(=O)Nc4ccccc4)cc3)nc2s1	.	.	.	i	?	.
Cc1[nH]c(=S)c(C#N)c2c1CCCC2	1.1%	12.6%	-0.2%	i	i	0.3%
COc1ccc(CN2C(=O)/C(=C/c3ccncc3)SC2=S)cc1	23.1µM*	?	?	i	i	?
CCCN(CCC)CCNC(=O)c1cc(-c2ccc(Br)s2)nc2ccccc12	.	.	.	i	i	.
N#Cc1c(SCC(=O)Nc2nccs2)sc2c(O)cc(=O)[nH]c12	0.3%	-8.4%	19.1%	i	i	20.2%
Cn1c(C(=O)NCc2ccc3c(c2)OCO3)cc2sccc21	-7.2%	3.8%	-29.3%	i	16.4µM*	-28.0%
O=C(Nc1nc2cc3c(cc2s1)OCCO3)c1ccc([N+](=O)[O-])o1	5.17µM*	1.46µM*	?	3.26µM*	?	?
CCc1nc(N(CC)CC)c2oc3ccccc3c2n1	15.8%	1.0%	-15.4%	i	i	-21.0%
O=C(O)c1ccc2[nH]c3c(c2c1)CSCC3	-4.6%	-4.0%	11.0%	i	i	11.4%
COc1ccc(N(CC(=O)NCCSc2ccccc2)S(C)(=O)=O)cc1	-1.6%	3.3%	-7.1%	?	i	-5.0%
CCOc1cc(CNCc2ccncc2)cc(Br)c1OCc1ccc(F)cc1	?	16.4%	11.2µM*	i	?	?
COC(=O)c1ccc(NC(=O)CC2C(=O)N(c3ccc(C)cc3)C(=O)N2CC(C)C)cc1 (stereo not drawn)	-3.2%	6.5%	-19.0%	i	23.1µM*	3.5%
CCCOc1c(OC)cccc1C1CC(=O)Nc2cc3c(cc21)OCCO3 (stereo not drawn)	5.8µM*	?	?	?	?	?
C[C@@]12C(=O)Nc3ccccc3C(=O)N1[C@H]1c3cc(Br)ccc3OC[C@@H]1[C@@H]2c1ccccc1	3.26µM*	?	5.8µM*	?	i	?
CC(=O)Nc1ccc(N2C(=O)CSC2c2c(F)cccc2Cl)cc1 (stereo not drawn)	9.3%	-15.4%	-11.5%	?	i	-4.8%
SMILES	MCF10A rereplic	SW480 rereplic	HT1080 IDH1KD tx	KB-3-1 tox	KB-V1 cytotox	HT1080-NT tox
O=C(O)c1ccc(N2C(=O)CC(N3C(=O)/C(=C/c4ccc(Cl)cc4)SC3=S)C2=O)cc1 (stereo not drawn)	-0.5%	-7.4%	12.4%	i	i	2.1%
COc1cccc(/C=N/NC(=O)c2c(C)nc3ccc(Cl)cn23)c1O	?	0.259µM*	?	?	?	-29.4%
CC(C)[C@H](NC(=O)c1ccccc1F)C(=O)NC1CCCCCCC1	18.4µM*	-2.6%	1.9%	.	.	0.0%
O=S(=O)(CCN1CCN(C(c2ccccc2)c2ccccc2)CC1)C(F)(F)F	?	?	17.8µM*	i	i	?
NC[C@@H]1O[C@H](O[C@@H]2[C@H](O[C@@H]3O[C@H](CO)[C@@H](O)[C@@H]3O)[C@@H](O)[C@@H](N)C[C@H]2N)[C@@H](N)[C@H](O)[C@@H]1O	1.4%[20.6 µM]	9.6%[20.6 µM]	.	.	.	.
COc1cc(OC)cc(C2=Cc3ccc(OC)cc3C(CC(C)=O)N2c2ccc(-c3cccs3)cc2)c1 (stereo not drawn)	.	.	-11.7%	7.31µM*	i	-1.6%
Cc1ccc(SC(C)C(=O)NC(N)=O)c(C)c1 (stereo not drawn)	0.581µM*	-2.5%	1.3%	i	?	-2.9%
CCOC(=O)[C@]12CCC=C1N(Cc1ccc3c(c1)OCO3)C(=O)[C@H](CC(=O)NCc1ccccc1)C2	.	.	23.1µM*	i	i	-12.9%
COc1cc2c(C(=O)N3CCN(c4ccccc4C)CC3)c(C)oc2cc1Br	11.5%	12.7%	12.1%	?	5.8µM*	4.9%
O=C(COC(=O)CCC(=O)c1ccc(F)cc1)NCCc1ccccc1	-12.1%	-15.1%	4.9%	?	?	10.0%
